Bioassay records deposited in PubChem BioAssay by National Center for Advancing Translational Sciences (NCATS).
Pf Dd2 growth: inhibitors of Plasmodium falciparum Dd2 growth | Potency, µM (titrated, usually from 28.9 µM), for the others: at the top dose activity, negative = inhibition, hits mostly inhibitors | actives 4.3% (n = 120,000) | AID 1347417 | P. falciparum Dd2 growth, SYBR Green, 72 h; active = well fitted inhibition curve with a large enough effect;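 also: plate controls were DMSO vehicle for no effect and reference drug for full effect; nearly all actives have a fitted effect of over 65% in size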
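Readout: SYBR Green fluorescence, 485 nm excitation, 535 nm emission, after ~16 h lysis at 37C. Before that, Dd2-infected red cells (2.5% hematocrit) grew 72 h with compound, 29 uM top final concentration.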
The depositor's hits bear a star; i = inactive; [ ] = another dose, or the depositor's remark. This excerpt belongs to a sample that is enriched for hits. Potency is read from the fitted curve at half-maximal effect.

SMILES | Pf Dd2 growth
CCCn1c(C)cnc1CC1CCCN(S(C)(=O)=O)C1 (stereo not drawn) | -4.5%
CS(=O)(=O)NC[C@H]1Cn2ccnc2CO1 | -11.5%[44.1 µM]
COc1ccc(N2C(=O)CSC23C(=O)N(C)c2ccccc23)cc1Cl (stereo not drawn) | 19.0%
COC[C@@H]1CN(C(=O)Cn2nc(C)cc2C)C[C@H]1c1ccncc1 | 9.4%
CC(C)N1CC2CCC(C1)N2Cc1cccc(-c2ccsc2)c1 | 11.2µM*
COc1cccc(-c2nc(N3CCOCC3)cc3c2CN(CC2CC2)C3=O)c1OC | 3.7%[44.1 µM]
CN(C)c1nc2c(c(=O)[nH]1)CCN(Cc1ccccc1)CC2 | 16.7%[5.79 µM]
CN(C)C[C@@H]1CN(C)C[C@H]1NS(=O)(=O)c1ccc(Br)cc1 | 1.78µM*
O=C(c1ccc2nc[nH]c2c1)N1CCN(c2cc(-c3cccs3)[nH]n2)CC1 | i
CCOC(=O)N1CCc2c(sc3c2c(=O)n(-c2ccc(Cl)cc2)c(=O)n3CC(C)C)C1 | 17.2%
O=C(NC1CC1)c1nc(-c2cccc(C(F)(F)F)c2)c2ccccn12 | -19.3%
CN(Cc1cn(-c2ccccc2)nn1)Cc1nnc(-c2ccccc2)o1 | -13.3%
COc1ccc(C(=O)Nc2ccc(-c3noc([C@@H]4CCCN4Cc4ccco4)n3)cn2)cc1 | -1.3%
CC(C)C[C@@H]1N[C@H](C(=O)NC2CCCC2)Cc2cn(CC3CC3)c3cccc1c23 | -16.3%[44.1 µM]
Cc1cc(C(=O)N2CC[C@H]3C(=O)NCCCCCCN(Cc4ccncc4)[C@@H]3C2)n(C)n1 | -1.1%
COC1CN(c2cccc(F)c2)C12CCN(C(=O)c1ccncc1)CC2 (stereo not drawn) | i
Cc1ccc(C(=O)N2CCC3(CN[S+](=O)([O-])c4ccccc4N3)C2)cc1 (stereo not drawn) | 22.7%
Cc1noc(C)c1S(=O)(=O)N1CCC2(CC1)C(=O)N(C)c1ccccc12 | 3.55µM*
Cc1ccc(OCCn2c(COc3ccc(Cl)cc3)nc3ccccc32)cc1 | 0.3%
COc1ccc2ccc(OCc3nc(C(=O)N4CCCC(C)(CO)C4)co3)cc2c1 (stereo not drawn) | -5.7%
Cc1ccc(OC2(C(=O)NCc3cccc(N(C)C)c3)CCNCC2)cc1 | -26.5%
Cc1cccc(N2CCN(C(=O)c3ccc4c(c3)N(C)C3CCCCCN3C4=O)CC2)c1 (stereo not drawn) | 8.91µM*
COc1cccc(OCc2nc3c(n2Cc2ccccc2)C(=O)N(Cc2ccccc2C#N)CCN3)c1 | -18.0%
CCC(CC)NC(=O)CCC1CCN(C(=O)c2ccccc2Cl)CC1 | -12.6%
COc1cccc(-c2cc(C(=O)NCCc3n[nH]c(=O)n3C)[nH]n2)c1 | -11.0%
CCCC(=O)N1Cc2ccccc2CC2(CCN(Cc3ccc(NC(C)=O)cc3)C2)C1 (stereo not drawn) | -27.2%
